{
  "source": "paper PMC7862700",
  "about": "“An all-to-all approach to the identification of sequence-specific readers for epigenetic DNA modifications on cytosine”",
  "experiment_in_all_cases": "DAPPL (digital affinity profiling via proximity ligation, sequencing); 10 mM Tris-HCl pH 7.5, 50 mM NaCl, 1 mM DTT, 4% glycerol, room temperature, 30 min; GST-TFs on glutathione beads, 16-mer random dsDNA library, 0.1% formaldehyde crosslink after washing; high values mean tight binding",
  "conditions_in_all_cases": "protein: recombinant; tags: N-terminal GST; dsDNA, one strand shown",
  "key": {"FLI1": {"biological_target": "T1, FLI1 (Homo sapiens, UniProt Q01543 1-452)", "T1 sequence": "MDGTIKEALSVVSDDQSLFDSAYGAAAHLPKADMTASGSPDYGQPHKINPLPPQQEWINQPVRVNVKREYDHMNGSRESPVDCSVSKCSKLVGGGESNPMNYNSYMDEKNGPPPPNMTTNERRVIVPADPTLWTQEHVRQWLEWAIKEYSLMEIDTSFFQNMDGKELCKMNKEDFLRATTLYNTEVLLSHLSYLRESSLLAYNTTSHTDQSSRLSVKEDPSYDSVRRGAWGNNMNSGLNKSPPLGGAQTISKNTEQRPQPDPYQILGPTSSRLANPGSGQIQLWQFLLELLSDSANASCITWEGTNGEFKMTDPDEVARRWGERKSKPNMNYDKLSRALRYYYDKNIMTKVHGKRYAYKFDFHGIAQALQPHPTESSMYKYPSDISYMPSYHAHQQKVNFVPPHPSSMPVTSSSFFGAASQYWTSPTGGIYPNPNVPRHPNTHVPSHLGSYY", "how_it_was_run": "(§1)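 In yeast, human transcription factors were expressed with a GST fusion, then pulled down on glutathione beads and given DNA barcodes. Pooled with a tag-only sample, they were exposed to 200 nmole of a 16-mer random double-stranded DNA library (Tris/NaCl/DTT/glycerol buffer, room temperature, 30 min), washed, crosslinked with 0.1% formaldehyde, proximity-ligated using BsaI/T4 ligase for 1 h at 37 °C, PCR-amplified and read on an Illumina NextSeq500. Each hexamer's frequency of reads for a factor, divided by the matching frequency for the tag-only sample, gives the binding signal.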"}, "GABPA": {"biological_target": "T2, GABPA (Homo sapiens, UniProt Q06546 1-454)", "T2 sequence": "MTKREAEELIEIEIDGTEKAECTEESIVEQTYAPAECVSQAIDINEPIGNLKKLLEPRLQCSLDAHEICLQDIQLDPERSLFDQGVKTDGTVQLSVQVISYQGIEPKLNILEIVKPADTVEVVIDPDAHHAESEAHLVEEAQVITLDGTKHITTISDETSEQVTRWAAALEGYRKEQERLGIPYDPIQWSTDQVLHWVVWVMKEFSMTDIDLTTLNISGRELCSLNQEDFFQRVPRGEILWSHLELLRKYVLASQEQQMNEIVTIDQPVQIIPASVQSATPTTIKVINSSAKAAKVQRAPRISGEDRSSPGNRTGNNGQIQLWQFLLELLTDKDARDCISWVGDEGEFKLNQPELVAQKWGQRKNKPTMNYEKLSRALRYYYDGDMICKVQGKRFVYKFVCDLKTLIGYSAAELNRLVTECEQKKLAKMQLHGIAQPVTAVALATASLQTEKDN", "how_it_was_run": "as §1"}, "ERG": {"biological_target": "T3, ERG (Homo sapiens, UniProt P11308 1-479)", "T3 sequence": "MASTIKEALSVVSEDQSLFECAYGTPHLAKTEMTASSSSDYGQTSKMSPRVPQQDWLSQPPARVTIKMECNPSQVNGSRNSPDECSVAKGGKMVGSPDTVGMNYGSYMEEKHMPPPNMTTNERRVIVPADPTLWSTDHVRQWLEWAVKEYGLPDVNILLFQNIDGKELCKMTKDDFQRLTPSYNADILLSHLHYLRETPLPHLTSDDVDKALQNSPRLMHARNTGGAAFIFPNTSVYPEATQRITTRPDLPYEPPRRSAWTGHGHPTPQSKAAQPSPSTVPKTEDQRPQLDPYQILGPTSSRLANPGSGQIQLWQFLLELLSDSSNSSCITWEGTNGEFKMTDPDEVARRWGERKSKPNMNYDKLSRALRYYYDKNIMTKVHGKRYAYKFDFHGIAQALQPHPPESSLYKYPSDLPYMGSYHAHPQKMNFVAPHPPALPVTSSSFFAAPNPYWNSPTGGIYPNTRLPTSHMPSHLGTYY", "how_it_was_run": "as §1"}, "EHF": {"biological_target": "T4, EHF (Homo sapiens, UniProt Q9NZC4 1-300)", "T4 sequence": "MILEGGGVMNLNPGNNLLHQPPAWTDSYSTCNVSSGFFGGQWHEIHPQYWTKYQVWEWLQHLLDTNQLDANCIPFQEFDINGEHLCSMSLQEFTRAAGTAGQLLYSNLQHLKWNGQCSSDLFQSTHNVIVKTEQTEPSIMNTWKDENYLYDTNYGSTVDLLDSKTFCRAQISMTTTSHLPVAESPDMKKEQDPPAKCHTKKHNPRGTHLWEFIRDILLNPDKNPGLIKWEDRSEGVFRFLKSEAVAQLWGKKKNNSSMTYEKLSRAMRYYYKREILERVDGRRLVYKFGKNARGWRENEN", "how_it_was_run": "as §1"}, "SPI1": {"biological_target": "SPI1 (Homo sapiens, UniProt P17947 1-270)", "how_it_was_run": "as §1"}, "ELK3": {"biological_target": "T5, ELK3 (Homo sapiens, UniProt P41970 1-407)", "T5 sequence": "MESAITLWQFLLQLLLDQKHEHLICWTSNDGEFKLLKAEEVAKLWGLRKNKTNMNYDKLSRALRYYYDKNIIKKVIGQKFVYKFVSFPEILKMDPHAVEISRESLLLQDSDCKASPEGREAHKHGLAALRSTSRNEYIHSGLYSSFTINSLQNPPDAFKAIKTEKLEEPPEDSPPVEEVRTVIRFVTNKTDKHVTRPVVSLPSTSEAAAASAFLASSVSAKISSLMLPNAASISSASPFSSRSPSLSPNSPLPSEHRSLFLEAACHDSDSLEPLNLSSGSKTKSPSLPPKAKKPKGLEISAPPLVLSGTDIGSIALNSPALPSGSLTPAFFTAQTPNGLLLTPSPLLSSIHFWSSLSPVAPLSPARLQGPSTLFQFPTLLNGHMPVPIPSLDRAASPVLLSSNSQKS", "how_it_was_run": "as §1"}, "FEV": {"biological_target": "T6, FEV (Homo sapiens, UniProt Q99581 1-238)", "T6 sequence": "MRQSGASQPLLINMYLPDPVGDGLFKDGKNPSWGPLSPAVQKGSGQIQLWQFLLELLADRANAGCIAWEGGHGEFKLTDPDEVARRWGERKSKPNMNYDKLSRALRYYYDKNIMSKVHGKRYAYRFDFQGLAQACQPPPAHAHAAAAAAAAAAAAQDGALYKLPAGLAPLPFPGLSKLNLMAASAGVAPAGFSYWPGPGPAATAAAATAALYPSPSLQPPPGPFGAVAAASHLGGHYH", "how_it_was_run": "as §1"}, "SPIC": {"biological_target": "T7, SPIC (Homo sapiens, UniProt Q8N5J4 1-248)", "T7 sequence": "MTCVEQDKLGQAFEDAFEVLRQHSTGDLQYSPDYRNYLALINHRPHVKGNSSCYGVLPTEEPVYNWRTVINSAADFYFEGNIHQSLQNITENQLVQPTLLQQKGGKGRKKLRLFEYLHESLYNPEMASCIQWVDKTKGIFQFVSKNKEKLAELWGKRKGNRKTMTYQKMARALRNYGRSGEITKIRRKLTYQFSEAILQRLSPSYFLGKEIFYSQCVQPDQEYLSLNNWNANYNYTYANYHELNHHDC", "how_it_was_run": "as §1"}, "ETV2": {"biological_target": "T8, ETV2 (Homo sapiens, UniProt O00321 1-342)", "T8 sequence": "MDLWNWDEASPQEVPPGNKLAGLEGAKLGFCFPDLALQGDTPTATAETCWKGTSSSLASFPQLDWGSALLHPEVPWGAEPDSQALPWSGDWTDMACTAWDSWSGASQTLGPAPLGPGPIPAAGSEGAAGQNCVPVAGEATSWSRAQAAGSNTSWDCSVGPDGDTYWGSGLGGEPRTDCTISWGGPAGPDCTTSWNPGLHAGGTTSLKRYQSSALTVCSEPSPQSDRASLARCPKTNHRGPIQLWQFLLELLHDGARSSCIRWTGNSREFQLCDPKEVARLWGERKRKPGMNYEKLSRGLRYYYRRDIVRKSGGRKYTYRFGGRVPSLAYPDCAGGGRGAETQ", "how_it_was_run": "as §1"}, "ETV1": {"biological_target": "ETV1 (Homo sapiens, UniProt P50549 1-477)", "sequence (P50549 whole entry)": "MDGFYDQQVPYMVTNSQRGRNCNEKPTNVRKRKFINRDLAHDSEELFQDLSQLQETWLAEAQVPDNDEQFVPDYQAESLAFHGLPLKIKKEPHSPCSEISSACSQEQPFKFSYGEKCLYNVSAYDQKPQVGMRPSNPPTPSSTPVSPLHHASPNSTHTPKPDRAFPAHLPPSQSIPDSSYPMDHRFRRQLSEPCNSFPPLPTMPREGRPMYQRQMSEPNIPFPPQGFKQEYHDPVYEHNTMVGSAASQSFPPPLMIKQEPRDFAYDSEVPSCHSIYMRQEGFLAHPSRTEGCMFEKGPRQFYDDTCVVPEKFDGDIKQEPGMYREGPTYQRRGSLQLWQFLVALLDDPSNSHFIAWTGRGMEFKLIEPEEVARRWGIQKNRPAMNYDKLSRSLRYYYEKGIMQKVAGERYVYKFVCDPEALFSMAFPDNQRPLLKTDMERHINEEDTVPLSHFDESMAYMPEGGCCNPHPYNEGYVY", "how_it_was_run": "as §1"}, "ERF": {"biological_target": "T9, ERF (Homo sapiens, UniProt P50548 1-548)", "T9 sequence": "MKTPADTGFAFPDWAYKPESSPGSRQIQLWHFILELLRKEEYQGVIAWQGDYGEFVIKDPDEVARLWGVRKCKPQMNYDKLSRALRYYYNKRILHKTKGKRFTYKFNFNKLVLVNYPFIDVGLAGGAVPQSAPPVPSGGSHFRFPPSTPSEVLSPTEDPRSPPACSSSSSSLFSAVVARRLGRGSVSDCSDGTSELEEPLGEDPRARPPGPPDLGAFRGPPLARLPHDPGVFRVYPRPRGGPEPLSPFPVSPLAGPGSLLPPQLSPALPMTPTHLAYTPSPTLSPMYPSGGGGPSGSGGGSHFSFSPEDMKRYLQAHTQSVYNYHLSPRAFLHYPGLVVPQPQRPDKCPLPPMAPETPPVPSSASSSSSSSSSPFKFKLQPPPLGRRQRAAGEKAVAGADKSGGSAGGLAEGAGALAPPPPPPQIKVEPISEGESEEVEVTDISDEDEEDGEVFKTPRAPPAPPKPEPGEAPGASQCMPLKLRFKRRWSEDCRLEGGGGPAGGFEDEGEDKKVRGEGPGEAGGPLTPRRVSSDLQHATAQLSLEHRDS", "how_it_was_run": "as §1"}, "ETS2": {"biological_target": "T10, ETS2 (Homo sapiens, UniProt P15036 1-469)", "T10 sequence": "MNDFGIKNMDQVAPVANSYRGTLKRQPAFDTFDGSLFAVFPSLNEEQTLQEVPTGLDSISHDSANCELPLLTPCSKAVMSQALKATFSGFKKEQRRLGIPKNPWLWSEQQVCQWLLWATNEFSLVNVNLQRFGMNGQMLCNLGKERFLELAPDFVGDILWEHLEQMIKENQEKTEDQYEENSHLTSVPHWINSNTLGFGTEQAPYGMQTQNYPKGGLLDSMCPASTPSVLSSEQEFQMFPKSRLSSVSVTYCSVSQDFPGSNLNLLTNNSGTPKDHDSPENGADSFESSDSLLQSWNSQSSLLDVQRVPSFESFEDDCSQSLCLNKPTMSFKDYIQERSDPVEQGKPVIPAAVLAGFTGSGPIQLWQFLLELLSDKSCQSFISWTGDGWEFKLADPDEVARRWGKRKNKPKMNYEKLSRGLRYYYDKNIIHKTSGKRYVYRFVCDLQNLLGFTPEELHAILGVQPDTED", "how_it_was_run": "as §1"}, "SPDEF": {"biological_target": "T11, SPDEF (Homo sapiens, UniProt O95238 1-335)", "T11 sequence": "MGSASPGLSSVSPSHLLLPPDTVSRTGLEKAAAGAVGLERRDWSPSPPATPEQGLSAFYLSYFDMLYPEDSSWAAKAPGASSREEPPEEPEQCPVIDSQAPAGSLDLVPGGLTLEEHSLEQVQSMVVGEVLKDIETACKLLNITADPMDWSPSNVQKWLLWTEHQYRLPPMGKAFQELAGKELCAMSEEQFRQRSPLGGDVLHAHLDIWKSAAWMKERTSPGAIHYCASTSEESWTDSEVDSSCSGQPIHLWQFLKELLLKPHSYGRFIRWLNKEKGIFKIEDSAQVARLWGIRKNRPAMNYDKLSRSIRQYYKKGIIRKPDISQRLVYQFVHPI", "how_it_was_run": "as §1"}},
  "data": [
    {"sequence": "GTCGAC", "values": [
      {"measurement": "binding signal", "setting": "FLI1", "result": "1.04 fold enrichment (6-mer frequency, TF over GST control)"},
      {"measurement": "binding signal", "setting": "GABPA", "result": "1.02 fold enrichment (6-mer frequency, TF over GST control)"},
      {"measurement": "binding signal", "setting": "ERG", "result": "1.07 fold enrichment (6-mer frequency, TF over GST control)"},
      {"measurement": "binding signal", "setting": "EHF", "result": "1.01 fold enrichment (6-mer frequency, TF over GST control)"},
      {"measurement": "binding signal", "setting": "SPI1", "result": "1.08 fold enrichment (6-mer frequency, TF over GST control)"},
      {"measurement": "binding signal", "setting": "ELK3", "result": "1.06 fold enrichment (6-mer frequency, TF over GST control)"},
      {"measurement": "binding signal", "setting": "FEV", "result": "1.02 fold enrichment (6-mer frequency, TF over GST control)"},
      {"measurement": "binding signal", "setting": "SPIC", "result": "1.07 fold enrichment (6-mer frequency, TF over GST control)"},
      {"measurement": "binding signal", "setting": "ETV2", "result": "1.02 fold enrichment (6-mer frequency, TF over GST control)"},
      {"measurement": "binding signal", "setting": "ETV1", "result": "1 fold enrichment (6-mer frequency, TF over GST control)"},
      {"measurement": "binding signal", "setting": "ERF", "result": "1.07 fold enrichment (6-mer frequency, TF over GST control)"},
      {"measurement": "binding signal", "setting": "ETS2", "result": "1.04 fold enrichment (6-mer frequency, TF over GST control)"},
      {"measurement": "binding signal", "setting": "SPDEF", "result": "1.06 fold enrichment (6-mer frequency, TF over GST control)"}
    ]}
  ]
}
